# Reference: publication PMC7862700, “An all-to-all approach to the identification of sequence-specific readers for epigenetic DNA modifications on cytosine”
# What was measured:
# Assay in all cases: DAPPL (digital affinity profiling via proximity ligation, sequencing); 10 mM Tris-HCl pH 7.5, 50 mM NaCl, 1 mM DTT, 4% glycerol, room temperature, 30 min; GST-TFs on glutathione beads, 16-mer random dsDNA library, 0.1% formaldehyde crosslink after washing; high values mean tight binding
# [1] = target: T1, FLI1 (Homo sapiens, UniProt Q01543 1-452); conditions: protein: recombinant; tags: N-terminal GST; dsDNA, one strand shown
# T1 sequence: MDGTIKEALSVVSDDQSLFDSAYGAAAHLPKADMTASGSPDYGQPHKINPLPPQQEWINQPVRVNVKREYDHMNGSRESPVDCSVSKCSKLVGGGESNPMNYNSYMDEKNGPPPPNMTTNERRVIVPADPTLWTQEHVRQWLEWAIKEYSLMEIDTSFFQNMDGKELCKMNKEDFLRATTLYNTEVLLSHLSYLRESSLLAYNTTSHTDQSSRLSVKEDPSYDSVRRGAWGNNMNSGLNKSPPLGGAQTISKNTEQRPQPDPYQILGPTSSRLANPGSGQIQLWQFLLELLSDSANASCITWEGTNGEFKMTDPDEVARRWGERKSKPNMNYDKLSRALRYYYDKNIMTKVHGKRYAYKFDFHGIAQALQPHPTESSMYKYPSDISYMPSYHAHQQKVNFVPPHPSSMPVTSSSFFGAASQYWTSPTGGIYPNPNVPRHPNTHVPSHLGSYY
# Outline: (§1)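 GST fusions of human transcription factors were expressed in yeast and captured with glutathione beads. Once given DNA barcodes and pooled alongside a tag-only sample, they were incubated for 30 min at room temperature with 200 nmole of a random double-stranded 16-mer DNA library in Tris/NaCl/DTT/glycerol buffer, then washed, crosslinked (0.1% formaldehyde), proximity-ligated, PCR-amplified and sequenced on an Illumina NextSeq500. The binding signal of each hexamer is its read frequency for a factor divided by its frequency for the tag-only sample.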
# [2] = target: T2, ELK1 (Homo sapiens, UniProt P19419 1-428); conditions: protein: recombinant; tags: N-terminal GST; dsDNA, one strand shown
# T2 sequence: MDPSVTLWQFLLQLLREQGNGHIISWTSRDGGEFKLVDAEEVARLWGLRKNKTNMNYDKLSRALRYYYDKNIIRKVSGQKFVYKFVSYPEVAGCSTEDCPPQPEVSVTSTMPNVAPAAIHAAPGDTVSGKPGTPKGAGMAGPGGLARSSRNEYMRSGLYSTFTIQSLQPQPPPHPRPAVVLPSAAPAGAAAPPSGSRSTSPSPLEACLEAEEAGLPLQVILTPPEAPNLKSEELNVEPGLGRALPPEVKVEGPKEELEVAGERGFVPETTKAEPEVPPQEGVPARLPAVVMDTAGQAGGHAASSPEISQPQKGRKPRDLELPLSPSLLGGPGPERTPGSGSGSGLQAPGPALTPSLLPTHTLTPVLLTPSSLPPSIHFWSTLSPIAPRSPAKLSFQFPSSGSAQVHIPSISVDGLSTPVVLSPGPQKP
# Outline: as §1
# [3] = target: T3, GABPA (Homo sapiens, UniProt Q06546 1-454); conditions: protein: recombinant; tags: N-terminal GST; dsDNA, one strand shown
# T3 sequence: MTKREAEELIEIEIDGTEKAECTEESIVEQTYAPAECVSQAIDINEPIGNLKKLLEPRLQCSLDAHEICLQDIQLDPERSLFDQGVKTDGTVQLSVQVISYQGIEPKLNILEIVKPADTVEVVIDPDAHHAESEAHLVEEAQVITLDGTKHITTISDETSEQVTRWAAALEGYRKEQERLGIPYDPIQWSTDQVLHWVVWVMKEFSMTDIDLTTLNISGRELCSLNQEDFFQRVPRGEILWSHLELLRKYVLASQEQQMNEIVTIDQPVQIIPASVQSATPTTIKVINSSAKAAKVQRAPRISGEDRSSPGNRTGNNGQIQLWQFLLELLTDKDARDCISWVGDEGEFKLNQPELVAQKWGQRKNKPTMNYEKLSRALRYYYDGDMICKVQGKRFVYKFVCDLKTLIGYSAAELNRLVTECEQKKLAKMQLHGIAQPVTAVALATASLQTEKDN
# Outline: as §1
# [4] = target: T4, ERG (Homo sapiens, UniProt P11308 1-479); conditions: protein: recombinant; tags: N-terminal GST; dsDNA, one strand shown
# T4 sequence: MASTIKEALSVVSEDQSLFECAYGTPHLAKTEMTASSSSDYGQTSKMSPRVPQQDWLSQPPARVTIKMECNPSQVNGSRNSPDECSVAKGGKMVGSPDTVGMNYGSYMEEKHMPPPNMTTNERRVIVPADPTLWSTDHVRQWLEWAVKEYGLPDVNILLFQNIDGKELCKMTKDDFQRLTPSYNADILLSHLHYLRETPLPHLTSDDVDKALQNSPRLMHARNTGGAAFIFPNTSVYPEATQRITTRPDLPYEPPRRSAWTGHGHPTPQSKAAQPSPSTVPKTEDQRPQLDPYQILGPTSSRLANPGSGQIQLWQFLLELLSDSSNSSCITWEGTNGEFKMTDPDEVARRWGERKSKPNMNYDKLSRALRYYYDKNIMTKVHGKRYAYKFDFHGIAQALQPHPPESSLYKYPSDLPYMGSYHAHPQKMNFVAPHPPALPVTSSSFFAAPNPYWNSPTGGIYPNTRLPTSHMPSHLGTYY
# Outline: as §1
# [5] = target: ELF1 (Homo sapiens, UniProt P32519 1-619); conditions: protein: recombinant; tags: N-terminal GST; dsDNA, one strand shown
# Chain of ELF1 (P32519 whole entry): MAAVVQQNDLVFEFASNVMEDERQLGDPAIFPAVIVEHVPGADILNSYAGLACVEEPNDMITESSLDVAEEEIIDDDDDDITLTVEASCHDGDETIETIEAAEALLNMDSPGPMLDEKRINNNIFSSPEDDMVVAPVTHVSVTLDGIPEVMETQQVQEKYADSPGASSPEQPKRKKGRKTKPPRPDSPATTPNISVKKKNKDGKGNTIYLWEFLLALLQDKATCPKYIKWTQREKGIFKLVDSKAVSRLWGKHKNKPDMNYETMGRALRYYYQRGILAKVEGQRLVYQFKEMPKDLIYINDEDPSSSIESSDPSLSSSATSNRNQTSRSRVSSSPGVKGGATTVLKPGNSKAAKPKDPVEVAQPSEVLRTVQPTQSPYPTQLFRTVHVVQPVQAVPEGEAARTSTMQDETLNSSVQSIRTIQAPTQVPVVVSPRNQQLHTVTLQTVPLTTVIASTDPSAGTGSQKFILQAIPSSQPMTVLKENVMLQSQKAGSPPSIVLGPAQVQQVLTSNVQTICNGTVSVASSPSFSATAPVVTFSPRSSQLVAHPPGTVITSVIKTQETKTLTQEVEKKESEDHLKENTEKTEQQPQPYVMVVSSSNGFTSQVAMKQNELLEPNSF
# Outline: as §1
# [6] = target: T5, EHF (Homo sapiens, UniProt Q9NZC4 1-300); conditions: protein: recombinant; tags: N-terminal GST; dsDNA, one strand shown
# T5 sequence: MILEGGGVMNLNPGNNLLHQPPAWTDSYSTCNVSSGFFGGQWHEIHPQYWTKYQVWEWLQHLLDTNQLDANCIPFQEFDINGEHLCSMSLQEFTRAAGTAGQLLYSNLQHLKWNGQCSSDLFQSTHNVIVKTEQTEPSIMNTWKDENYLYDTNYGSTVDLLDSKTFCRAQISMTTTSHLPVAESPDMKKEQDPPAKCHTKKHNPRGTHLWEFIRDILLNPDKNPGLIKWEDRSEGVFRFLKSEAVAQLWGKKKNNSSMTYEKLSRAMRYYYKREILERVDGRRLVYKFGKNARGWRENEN
# Outline: as §1
# [7] = target: SPI1 (Homo sapiens, UniProt P17947 1-270); conditions: protein: recombinant; tags: N-terminal GST; dsDNA, one strand shown
# Outline: as §1
# [8] = target: SPIB (Homo sapiens, UniProt Q01892 1-262); conditions: protein: recombinant; tags: N-terminal GST; dsDNA, one strand shown
# Chain of SPIB (Q01892 whole entry): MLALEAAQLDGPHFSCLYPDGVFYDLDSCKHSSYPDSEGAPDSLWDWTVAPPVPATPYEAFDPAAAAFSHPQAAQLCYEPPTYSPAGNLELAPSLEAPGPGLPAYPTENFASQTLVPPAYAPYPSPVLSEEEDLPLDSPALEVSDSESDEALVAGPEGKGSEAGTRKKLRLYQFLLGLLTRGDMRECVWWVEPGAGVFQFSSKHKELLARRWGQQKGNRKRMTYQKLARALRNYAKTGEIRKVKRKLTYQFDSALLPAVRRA
# Outline: as §1
# [9] = target: T6, ELK3 (Homo sapiens, UniProt P41970 1-407); conditions: protein: recombinant; tags: N-terminal GST; dsDNA, one strand shown
# T6 sequence: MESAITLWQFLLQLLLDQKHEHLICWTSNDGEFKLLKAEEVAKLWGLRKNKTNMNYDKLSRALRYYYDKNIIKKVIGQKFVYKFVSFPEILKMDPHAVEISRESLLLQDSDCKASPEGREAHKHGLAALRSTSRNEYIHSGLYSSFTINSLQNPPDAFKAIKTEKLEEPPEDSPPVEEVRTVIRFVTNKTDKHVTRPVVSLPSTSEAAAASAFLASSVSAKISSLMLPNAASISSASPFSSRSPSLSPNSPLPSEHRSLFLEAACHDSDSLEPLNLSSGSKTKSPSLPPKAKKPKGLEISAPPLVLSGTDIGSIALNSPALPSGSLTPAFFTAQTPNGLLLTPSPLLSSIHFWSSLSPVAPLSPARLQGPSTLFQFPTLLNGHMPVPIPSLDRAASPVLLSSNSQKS
# Outline: as §1
# [10] = target: T7, FEV (Homo sapiens, UniProt Q99581 1-238); conditions: protein: recombinant; tags: N-terminal GST; dsDNA, one strand shown
# T7 sequence: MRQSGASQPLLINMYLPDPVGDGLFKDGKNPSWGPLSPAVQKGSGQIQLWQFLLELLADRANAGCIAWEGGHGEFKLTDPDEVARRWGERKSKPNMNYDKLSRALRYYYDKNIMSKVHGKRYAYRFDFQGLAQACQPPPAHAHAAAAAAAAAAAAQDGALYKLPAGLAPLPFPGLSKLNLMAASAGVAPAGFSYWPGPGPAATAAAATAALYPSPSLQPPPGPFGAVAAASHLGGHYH
# Outline: as §1
# [11] = target: ETV5 (Homo sapiens, UniProt P41161 1-510); conditions: protein: recombinant; tags: N-terminal GST; dsDNA, one strand shown
# Chain of ETV5 (P41161 whole entry): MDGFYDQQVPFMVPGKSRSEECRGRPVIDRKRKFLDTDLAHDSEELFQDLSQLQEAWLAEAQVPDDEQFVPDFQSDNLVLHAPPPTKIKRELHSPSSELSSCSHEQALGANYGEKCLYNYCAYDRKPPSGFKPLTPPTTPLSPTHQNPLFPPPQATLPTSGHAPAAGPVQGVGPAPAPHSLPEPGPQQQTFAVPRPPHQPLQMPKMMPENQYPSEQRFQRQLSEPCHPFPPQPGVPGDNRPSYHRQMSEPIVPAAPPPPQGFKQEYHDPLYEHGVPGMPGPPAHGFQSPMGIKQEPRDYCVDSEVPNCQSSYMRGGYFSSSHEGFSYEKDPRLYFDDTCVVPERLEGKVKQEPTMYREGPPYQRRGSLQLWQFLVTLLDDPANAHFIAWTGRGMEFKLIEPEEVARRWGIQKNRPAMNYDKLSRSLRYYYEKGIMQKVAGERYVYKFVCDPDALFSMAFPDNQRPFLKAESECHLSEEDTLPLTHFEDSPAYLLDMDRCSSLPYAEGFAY
# Outline: as §1
# [12] = target: HSF1 (Homo sapiens, UniProt Q00613 1-529); conditions: protein: recombinant; tags: N-terminal GST; chain copies: 3; dsDNA, one strand shown
# Chain of HSF1 (Q00613 whole entry): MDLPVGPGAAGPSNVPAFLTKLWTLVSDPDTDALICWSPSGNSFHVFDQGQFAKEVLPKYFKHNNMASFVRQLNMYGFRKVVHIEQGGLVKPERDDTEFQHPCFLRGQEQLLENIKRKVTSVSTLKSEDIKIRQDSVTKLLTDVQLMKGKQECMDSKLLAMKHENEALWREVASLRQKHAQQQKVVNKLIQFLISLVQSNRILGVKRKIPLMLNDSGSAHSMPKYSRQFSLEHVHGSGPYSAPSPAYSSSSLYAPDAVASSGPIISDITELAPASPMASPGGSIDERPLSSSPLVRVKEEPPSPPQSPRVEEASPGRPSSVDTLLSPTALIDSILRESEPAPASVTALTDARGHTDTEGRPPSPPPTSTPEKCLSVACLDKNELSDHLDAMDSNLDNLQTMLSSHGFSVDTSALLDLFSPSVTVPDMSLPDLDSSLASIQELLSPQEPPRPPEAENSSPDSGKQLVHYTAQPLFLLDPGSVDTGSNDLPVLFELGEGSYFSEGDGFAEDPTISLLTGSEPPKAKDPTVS
# Outline: as §1
# [13] = target: T8, SPIC (Homo sapiens, UniProt Q8N5J4 1-248); conditions: protein: recombinant; tags: N-terminal GST; dsDNA, one strand shown
# T8 sequence: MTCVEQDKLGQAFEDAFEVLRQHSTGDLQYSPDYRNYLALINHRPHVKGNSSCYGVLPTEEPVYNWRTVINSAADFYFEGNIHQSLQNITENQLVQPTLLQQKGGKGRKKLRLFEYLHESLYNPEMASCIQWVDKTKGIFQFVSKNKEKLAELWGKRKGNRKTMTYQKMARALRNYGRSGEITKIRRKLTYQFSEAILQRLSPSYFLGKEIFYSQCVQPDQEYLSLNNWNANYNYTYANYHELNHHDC
# Outline: as §1
# [14] = target: ELF4 (Homo sapiens, UniProt Q99607 1-663); conditions: protein: recombinant; tags: N-terminal GST; dsDNA, one strand shown
# Chain of ELF4 (Q99607 whole entry): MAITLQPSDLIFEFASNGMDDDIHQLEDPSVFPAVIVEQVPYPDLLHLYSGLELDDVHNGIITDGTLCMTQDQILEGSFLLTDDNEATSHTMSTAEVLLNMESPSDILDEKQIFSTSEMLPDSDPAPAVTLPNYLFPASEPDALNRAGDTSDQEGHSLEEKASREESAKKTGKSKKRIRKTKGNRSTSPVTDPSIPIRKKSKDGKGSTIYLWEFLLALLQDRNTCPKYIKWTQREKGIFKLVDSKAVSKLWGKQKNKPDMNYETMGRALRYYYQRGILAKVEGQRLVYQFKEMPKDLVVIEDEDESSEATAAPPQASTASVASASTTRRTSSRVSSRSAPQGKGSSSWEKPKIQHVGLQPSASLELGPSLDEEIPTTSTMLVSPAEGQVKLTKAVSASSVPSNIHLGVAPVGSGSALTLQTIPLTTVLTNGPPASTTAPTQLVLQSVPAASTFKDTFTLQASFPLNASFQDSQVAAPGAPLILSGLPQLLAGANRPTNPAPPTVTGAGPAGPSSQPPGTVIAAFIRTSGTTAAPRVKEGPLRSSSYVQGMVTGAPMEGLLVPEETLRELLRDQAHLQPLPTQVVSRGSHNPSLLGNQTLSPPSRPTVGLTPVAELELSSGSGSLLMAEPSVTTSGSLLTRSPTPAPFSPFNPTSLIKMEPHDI
# Outline: as §1
# [15] = target: T9, ELK4 (Homo sapiens, UniProt P28324-2 1-405); conditions: protein: recombinant; tags: N-terminal GST; dsDNA, one strand shown
# T9 sequence: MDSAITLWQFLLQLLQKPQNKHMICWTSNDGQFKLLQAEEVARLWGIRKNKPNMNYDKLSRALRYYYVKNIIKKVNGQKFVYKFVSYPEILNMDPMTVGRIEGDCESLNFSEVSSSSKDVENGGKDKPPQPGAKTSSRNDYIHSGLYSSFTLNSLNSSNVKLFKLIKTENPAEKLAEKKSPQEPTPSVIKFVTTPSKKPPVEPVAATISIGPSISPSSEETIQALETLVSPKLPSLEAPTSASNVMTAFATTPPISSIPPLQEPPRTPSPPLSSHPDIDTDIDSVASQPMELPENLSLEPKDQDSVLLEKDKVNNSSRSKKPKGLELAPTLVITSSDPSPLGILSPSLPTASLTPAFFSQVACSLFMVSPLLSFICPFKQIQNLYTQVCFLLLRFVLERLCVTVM
# Outline: as §1
# [16] = target: T10, ETV2 (Homo sapiens, UniProt O00321 1-342); conditions: protein: recombinant; tags: N-terminal GST; dsDNA, one strand shown
# T10 sequence: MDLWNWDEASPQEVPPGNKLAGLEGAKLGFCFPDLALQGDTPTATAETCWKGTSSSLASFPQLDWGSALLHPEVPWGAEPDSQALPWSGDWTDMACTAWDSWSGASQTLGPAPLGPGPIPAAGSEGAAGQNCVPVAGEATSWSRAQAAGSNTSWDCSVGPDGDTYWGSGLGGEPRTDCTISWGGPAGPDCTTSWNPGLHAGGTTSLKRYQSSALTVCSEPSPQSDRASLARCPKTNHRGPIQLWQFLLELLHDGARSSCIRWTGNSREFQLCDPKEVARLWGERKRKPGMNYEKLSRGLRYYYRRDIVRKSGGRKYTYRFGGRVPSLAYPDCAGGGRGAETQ
# Outline: as §1
# [17] = target: T11, ELF3 (Homo sapiens, UniProt P78545 1-371); conditions: protein: recombinant; tags: N-terminal GST; dsDNA, one strand shown
# T11 sequence: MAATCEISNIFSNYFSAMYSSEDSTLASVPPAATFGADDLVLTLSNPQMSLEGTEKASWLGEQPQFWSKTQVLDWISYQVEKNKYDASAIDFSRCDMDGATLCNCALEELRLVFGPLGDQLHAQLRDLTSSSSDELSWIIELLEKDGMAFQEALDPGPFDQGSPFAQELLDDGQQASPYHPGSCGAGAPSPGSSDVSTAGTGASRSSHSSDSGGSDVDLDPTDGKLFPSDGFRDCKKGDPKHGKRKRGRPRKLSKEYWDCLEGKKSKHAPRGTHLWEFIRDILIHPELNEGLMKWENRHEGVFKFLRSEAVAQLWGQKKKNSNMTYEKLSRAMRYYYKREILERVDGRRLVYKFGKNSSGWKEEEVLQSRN
# Outline: as §1
# [18] = target: CRX (Homo sapiens, UniProt O43186 1-299); conditions: protein: recombinant; tags: N-terminal GST; dsDNA, one strand shown
# Chain of CRX (O43186 whole entry): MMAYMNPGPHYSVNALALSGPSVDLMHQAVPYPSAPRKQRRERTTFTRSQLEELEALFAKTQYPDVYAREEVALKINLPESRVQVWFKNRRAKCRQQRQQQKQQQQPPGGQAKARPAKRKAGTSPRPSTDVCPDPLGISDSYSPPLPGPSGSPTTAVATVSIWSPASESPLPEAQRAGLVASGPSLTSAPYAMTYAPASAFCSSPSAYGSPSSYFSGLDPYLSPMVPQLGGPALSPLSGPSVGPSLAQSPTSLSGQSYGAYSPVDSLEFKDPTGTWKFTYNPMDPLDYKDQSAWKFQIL
# Outline: as §1
# [19] = target: ETV1 (Homo sapiens, UniProt P50549 1-477); conditions: protein: recombinant; tags: N-terminal GST; dsDNA, one strand shown
# Chain of ETV1 (P50549 whole entry): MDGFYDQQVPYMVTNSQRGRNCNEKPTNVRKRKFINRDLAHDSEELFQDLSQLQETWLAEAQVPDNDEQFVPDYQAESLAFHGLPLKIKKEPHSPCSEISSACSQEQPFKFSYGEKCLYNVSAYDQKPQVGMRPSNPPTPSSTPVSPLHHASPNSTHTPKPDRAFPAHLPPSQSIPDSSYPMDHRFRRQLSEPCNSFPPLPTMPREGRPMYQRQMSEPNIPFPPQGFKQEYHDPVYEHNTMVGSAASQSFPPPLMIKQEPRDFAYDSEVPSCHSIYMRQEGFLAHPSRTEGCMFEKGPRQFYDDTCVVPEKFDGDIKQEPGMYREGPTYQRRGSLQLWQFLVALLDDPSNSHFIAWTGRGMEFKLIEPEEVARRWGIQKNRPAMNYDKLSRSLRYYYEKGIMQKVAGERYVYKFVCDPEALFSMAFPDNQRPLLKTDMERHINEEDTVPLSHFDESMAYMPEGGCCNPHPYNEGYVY
# Outline: as §1
sequence,measurement,setting,value
TAAAAC,binding signal,[1],"1.17 fold enrichment (6-mer frequency, TF over GST control)"
same,binding signal,[2],"1.18 fold enrichment (6-mer frequency, TF over GST control)"
same,binding signal,[3],"1.14 fold enrichment (6-mer frequency, TF over GST control)"
same,binding signal,[4],"1.18 fold enrichment (6-mer frequency, TF over GST control)"
same,binding signal,[5],"1.24 fold enrichment (6-mer frequency, TF over GST control)"
same,binding signal,[6],"1.11 fold enrichment (6-mer frequency, TF over GST control)"
same,binding signal,[7],"1.2 fold enrichment (6-mer frequency, TF over GST control)"
same,binding signal,[8],"1.17 fold enrichment (6-mer frequency, TF over GST control)"
same,binding signal,[9],"1.19 fold enrichment (6-mer frequency, TF over GST control)"
same,binding signal,[10],"1.22 fold enrichment (6-mer frequency, TF over GST control)"
same,binding signal,[11],"1.18 fold enrichment (6-mer frequency, TF over GST control)"
same,binding signal,[12],"1.32 fold enrichment (6-mer frequency, TF over GST control)"
same,binding signal,[13],"1.29 fold enrichment (6-mer frequency, TF over GST control)"
same,binding signal,[14],"1.16 fold enrichment (6-mer frequency, TF over GST control)"
same,binding signal,[15],"1.15 fold enrichment (6-mer frequency, TF over GST control)"
same,binding signal,[16],"1.17 fold enrichment (6-mer frequency, TF over GST control)"
same,binding signal,[17],"1.14 fold enrichment (6-mer frequency, TF over GST control)"
same,binding signal,[18],"1.66 fold enrichment (6-mer frequency, TF over GST control)"
same,binding signal,[19],"1.18 fold enrichment (6-mer frequency, TF over GST control)"
